# From PubChem BioAssay (NCI)
# This is part of a sample that, as a whole, favours compounds with a hit. Of some 83,000 tested, about 20% had one in any assay.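 Note: values are percent growth. 100 is the growth of untreated cells, values between 100 and 0 indicate rising inhibition; between -100 and 0 indicates cell death.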 Values without a mark were called inactive. Active and inactive are the calls of the source. Rule for the calls: active = growth percent below 10; inactive = the rest.
# Columns and labels:
# Experiment in all cases: NCI-60 one-dose screen, 48 h (100 = growth as untreated, 0 = no growth, -100 = all killed)
# Conditions in all cases: 10 µM
# [1] = tested on: RPMI-8226 leukemia
# [2] = tested on: OVCAR-8 ovarian
# [3] = tested on: OVCAR-5 ovarian
# [4] = tested on: OVCAR-4 ovarian
# [5] = tested on: SK-OV-3 ovarian
# [6] = tested on: IGROV1 ovarian
# [7] = tested on: OVCAR-3 ovarian
# [8] = tested on: HS 578T breast
# [9] = tested on: NCI/ADR-RES ovarian
# [10] = tested on: T-47D breast
Compound,growth [1],growth [2],growth [3],growth [4],growth [5],growth [6],growth [7],growth [8],growth [9],growth [10]
CCN(CC)CCN1CC(=O)Nc2cc(Cl)ccc21,109%,108%,102%,103%,110%,99.9%,109%,94.4%,94.2%,107%
COc1ccc(NC2=NC(C)(CO)CS2)cc1 (stereo not given),83.6%,74.3%,103%,97.7%,104%,87.7%,112%,99.3%,106%,101%
COc1ccc(-c2nn(-c3cccc(NC(=O)Nc4ccccc4)c3)cc2-c2ccncc2)cc1Cl,-35.3% (active),0.341% (active),35.5%,41.4%,80.5%,33.3%,39.4%,31.9%,22.4%,30.9%
Cc1nc2oc3ccccc3c(=O)c2cc1C(=O)NCc1ccccc1,80.4%,90.4%,81.8%,67.9%,110%,102%,93.3%,105%,55.4%,53.9%
C#Cc1ccc(-n2c(/C=C/c3ccc4ccccc4c3)nc3ncccc3c2=O)cc1,-8.86% (active),38.5%,105%,-3.79% (active),68.9%,52.7%,17%,72.8%,42.5%,42.7%
COc1cc(/C=C\c2cc(OC)c(OC)c(OC)c2)cc(NS(=O)(=O)c2ccc(Cl)cc2)c1OC,9.59% (active),17.1%,45%,58.4%,28.2%,46.8%,10.3%,1.49% (active),12.8%,55.3%
Cc1ccc(Nc2cc(C)nc(NCCCNc3ccnc4cc(Cl)ccc34)n2)cc1,-63.8% (active),-60.7% (active),1.62% (active),-26.1% (active),-47.5% (active),7.69% (active),-79.9% (active),-58.6% (active),-33% (active),-73% (active)
CSCCCNC(=O)c1ccc2c(c1)/C(=C/c1[nH]c(C)cc1C)C(=O)N2,19.7%,32.6%,35.9%,27.6%,20.5%,-12.5% (active),45%,-13.5% (active),42.9%,44.5%
COc1ccc(-c2nn(-c3cccc(NC(=O)Nc4cc(C(F)(F)F)cc(C(F)(F)F)c4)c3)cc2-c2ccncc2)cc1Cl,-25.1% (active),1.12% (active),18.7%,16.4%,8.88% (active),4.91% (active),5.75% (active),0.225% (active),5.83% (active),2.31% (active)
Cc1ccc(S(=O)(=O)OCCN(CCOS(=O)(=O)c2ccc(C)cc2)c2c[nH]c(=O)[nH]c2=O)cc1,100%,103%,102%,97.9%,100%,112%,120%,140%,112%,100%
Cc1occc1-c1nnc(SCC(=O)c2ccc(NC(=O)CC(C)C)cc2)o1,77.7%,57%,105%,122%,121%,69.1%,104%,119%,104%,102%
CCN1CCC2(CC1)OC(c1ccccc1)C(c1ccccc1)O2 (stereo not given),101%,106%,95.4%,110%,121%,144%,114%,115%,107%,103%
CC(C)=CCc1cc(O)cc2c1OC(C=C(C)C)C1=C2C(=O)C2=C(NCCS2(=O)=O)C1=O (stereo not given),63.9%,3.18% (active),41.3%,1.98% (active),4.28% (active),-22.3% (active),-9.92% (active),11.2%,87.7%,-10% (active)
O=C(Nc1cccc(-n2cc(-c3ccncc3)c(-c3cc(O)cc(Cl)c3)n2)c1)Nc1ccc(Cl)c(C(F)(F)F)c1,13.8%,3.69% (active),59.3%,31.5%,63.1%,30.6%,1.88% (active),21.7%,41.5%,25%
CC1(C)Cc2c(sc3ncn4nc(-c5ccc(O)cc5)nc4c23)CO1,57.7%,58.5%,86.6%,64.1%,79.8%,75.5%,86.5%,65.3%,64.7%,48.7%
CCN(CC)CCC(CNc1c(C)cnc2cc(Cl)ccc12)c1ccc(Cl)cc1 (stereo not given),44%,61.8%,54.6%,56.6%,81.7%,46.4%,70.8%,70.1%,59%,59.6%
O=C(O)CCCCSc1ncnc2nc[nH]c12,108%,98.3%,102%,116%,92.9%,97.5%,100%,122%,107%,97.2%
COc1ccc(-c2nc3sccn3c2-c2nc3c([nH]2)C(=O)c2ccccc2C3=O)cc1,74.7%,96.2%,89.8%,84.1%,109%,105%,114%,90.6%,86.5%,72%
COc1ccc(-c2nc3ncccn3c2-c2nnc(-c3ccc(F)cc3)o2)cc1,95.9%,92.4%,98.1%,96.6%,107%,110%,103%,96%,93.7%,98.2%
COc1cccc(NC(=O)c2sc3nc4c(cc3c2N)C(O)CCC4)c1 (stereo not given),7.49% (active),17.5%,50.3%,49.1%,24%,27.7%,-34.6% (active),29.7%,8.86% (active),62.1%
COc1cc(-c2cc(/C=C3\C(=O)Nc4ccc(Cl)cc43)[nH]n2)cc(OC)c1OC,-18.3% (active),7.57% (active),68.4%,17%,82.5%,-10.2% (active),34.2%,6.98% (active),11.4%,24.8%
Cc1ccc(N=Nc2c(N)nc(N)[nH]c2=O)cc1C,97.8%,104%,105%,105%,99.2%,92.6%,110%,108%,103%,96%
COc1cc(Cl)cc(-c2nn(-c3cccc(NC(=O)c4ccc(Cl)c(Cl)c4)c3)cc2-c2ccncc2)c1,46%,58.4%,79.2%,58.6%,80.1%,71.6%,53.4%,63.6%,61.4%,63.2%
CCCCOc1ccc(NC(=O)Nc2nnc(C)s2)cc1,80.8%,90.5%,102%,100%,102%,91.6%,120%,116%,93.3%,77.9%
CCCCCCN1CCN(Cc2ccc(N(CC)CC)cc2)C(=O)C1=O,4.35% (active),28.3%,58.8%,54.6%,32.5%,32.1%,5.54% (active),20.6%,0.986% (active),25.5%
C[C@]12CC[C@@H]3c4ccc(O)cc4C[C@@H](O)[C@H]3[C@@H]1CC[C@@H]2O,103%,106%,111%,105%,116%,99.7%,114%,117%,113%,118%
O=C(CC(NC(=O)OCc1ccccc1)C(=O)OCc1ccccc1)OCc1ccccc1 (stereo not given),99.2%,99%,103%,109%,95.1%,108%,110%,97.9%,98%,100%
O=c1cc(-c2ccccc2)[nH]n1-c1nc2ccccc2[nH]1,40.2%,35%,98.6%,25.3%,75.7%,38.9%,60.9%,69.5%,29.1%,62%
